Measurements published in the supplement of paper PMC6555819.

How the values were obtained:
Test in all cases: PBM binding z-score (relative to random genomic background probes); higher = stronger binding; sequences stand for … in GC…GCGATTGACAGCGTAGAATGAAGG
[1] = tested on: FXR:RXRa (NR concentration 270 nM, RXRa partner concentration 90 nM)
Procedure, shortened: (§1)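 Regression normalization was applied to scanned fluorescence from custom Agilent 4×180K protein-binding microarrays. Before scanning, arrays were incubated 1 h with ligand-free nuclear receptor dimers, and binding was detected with antibodies against each partner (one per run). Binding z-scores use the random background probes as reference.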

[2] = tested on: LXRa:RXRa (NR concentration 270 nM, RXRa partner concentration 90 nM)
Procedure, shortened: as §1

[3] = tested on: LXRa homodimer (NR concentration 270 nM)
Procedure, shortened: as §1

[4] = tested on: LXRb:RXRa (NR concentration 270 nM, RXRa partner concentration 90 nM)
Procedure, shortened: as §1

[5] = tested on: LXRb homodimer (NR concentration 270 nM)
Procedure, shortened: as §1

[6] = tested on: PPARa:RXRa (NR concentration 270 nM, RXRa partner concentration 90 nM)
Procedure, shortened: as §1

[7] = tested on: PPARg:RXRa (NR concentration 180 nM, RXRa partner concentration 90 nM)
Procedure, shortened: as §1

[8] = tested on: PPARg:RXRa 270nM:90nM, anti-RXR (NR concentration 270 nM, RXRa partner concentration 90 nM)
Procedure, shortened: as §1

[9] = tested on: PPARg:RXRa 30nM:10nM, anti-RXR (NR concentration 30 nM, RXRa partner concentration 10 nM)
Procedure, shortened: as §1

[10] = tested on: PPARg:RXRa 90nM:30nM, anti-RXR (NR concentration 90 nM, RXRa partner concentration 30 nM)
Procedure, shortened: as §1

[11] = tested on: PPARg:RXRa DBDmut IVT, anti-RXR (DBD mutation: RXRa K156A/R161A, NR concentration 270 nM, RXRa partner concentration 90 nM)
Procedure, shortened: as §1

[12] = tested on: PPARg:RXRa IVT, anti-PPARg (NR concentration 270 nM, RXRa partner concentration 90 nM)
Procedure, shortened: as §1

[13] = tested on: PPARg DBDmut:RXRa IVT, anti-PPARg (DBD mutation: PPARg1 K132A/R137A, NR concentration 270 nM, RXRa partner concentration 90 nM)
Procedure, shortened: as §1

[14] = tested on: PPARg DBDmut IVT, anti-PPARg (DBD mutation: PPARg1 K132A/R137A, NR concentration 270 nM)
Procedure, shortened: as §1

[15] = tested on: PPARg homodimer (NR concentration 180 nM)
Procedure, shortened: as §1

[16] = tested on: PXR:RXRa (NR concentration 270 nM, RXRa partner concentration 90 nM)
Procedure, shortened: as §1

[17] = tested on: PXR homodimer (NR concentration 270 nM)
Procedure, shortened: as §1

[18] = tested on: RARa:RXR (NR concentration 270 nM, RXRa partner concentration 90 nM)
Procedure, shortened: as §1

[19] = tested on: RARa homodimer (NR concentration 270 nM)
Procedure, shortened: as §1

[20] = tested on: RARb:RXRa (NR concentration 270 nM, RXRa partner concentration 90 nM)
Procedure, shortened: as §1

Sequence	PBM binding z-score [1]	PBM binding z-score [2]	PBM binding z-score [3]	PBM binding z-score [4]	PBM binding z-score [5]	PBM binding z-score [6]	PBM binding z-score [7]	PBM binding z-score [8]	PBM binding z-score [9]	PBM binding z-score [10]	PBM binding z-score [11]	PBM binding z-score [12]	PBM binding z-score [13]	PBM binding z-score [14]	PBM binding z-score [15]	PBM binding z-score [16]	PBM binding z-score [17]	PBM binding z-score [18]	PBM binding z-score [19]	PBM binding z-score [20]
ATCTCTAGGTATAGATAGTTCAGTGAATGCAAAT	0.0439	0.281	0.536	0.328	0.404	0.225	0.685	0.289	0.345	0.323	-0.0574	0.416	1.48	1.36	0.546	0.877	0.855	0.453	0.807	0.415
AGTCAAAGTTCATCTAGGTAACGGAAGATATGCT	6.87	6.02	4.37	3.7	1.73	4.86	6.85	6.48	3.55	5.62	0.826	4.12	1.91	0.45	3.26	5.42	7.16	3.87	2.15	4.94
CCAGACAGGTGAGAAGGTAACTCAACCTCGATTA	-0.191	0.167	0.188	0.347	-0.388	0.894	0.669	0.515	0.064	0.437	1.22	0.742	0.229	-0.571	1.06	0.207	0.428	0.706	0.916	0.619
TCGAGGAGGTTAGGGGCATTCAGAATGGCGTCGA	1.12	0.91	-0.0426	1.71	0.134	1.94	0.354	1.08	1.19	1.09	1.17	0.304	-0.348	-0.472	1.01	1.03	0.679	0.889	0.232	1.62
CCGACTGGGGCAAGGTTACCAGAACGCACAGCCA	0.168	0.506	-0.288	0.501	-1.15	1.97	2.79	3.43	0.792	2.68	2.21	3.49	-0.808	-1.44	0.502	0.259	0.151	0.58	-0.644	1.63
ATCGAAAGGTCGCCGAGGTGAGTATACACCGTTT	5.1	3.88	0.0507	3.11	0.601	5.12	3.84	4.39	1.55	2.85	0.699	2.7	1.2	0.615	1.79	3.34	0.6	4.03	0.336	4.25
TCGAGTACGTTAGTCGGGGCATTCAGCCAACATA	-0.454	-0.474	-0.665	0.0371	-1.12	0.167	-0.163	0.223	0.88	0.775	0.607	-0.44	-0.411	-0.712	-0.34	-0.0967	-0.478	-0.134	-0.667	0.019
